mHTT-CaM PPI inh: mHTT-calmodulin interaction abrogation | AlphaScreen His-mHTT/GST-CaM binding, luminescence | 190,000 tested, 3.6% active | P42858 | inhibition, % at 15 µM | AID 1671202
Pf apPOL block: Pf-apPOL DNA polymerase inhibition; 210,000 tested, 0.25% active; Recombinant Pf-apPOL, molecular beacon fluorescence, 1.5 h; inhibition, % at 10 µM
A number is an active result; 0 = inactive; - = not tested or not shown. Sampled rows, rich in hits. Any-hit rate of the full collection: about 3.6%. No stated cut-off is given here; in the data, active means inhibition above about 50%; inactive means the rest.

SMILES | mHTT-CaM PPI inh | Pf apPOL block
CC(C)NC(=O)Cn1c2ccccc2n2c(=O)cc(-c3ccc(F)cc3)nc12 | 0 | 0
CN1C(=O)C2CCCCN2c2ccc(C(=O)N3CCN(C(=O)c4ccco4)CC3)cc21 (stereo unspecified) | 0 | 0
CC(C)C1C(=O)N(Cc2cn(Cc3ccco3)nn2)CCS(=O)(=O)N1Cc1ccc(-c2ccncc2)cc1 (stereo unspecified) | 0 | 0
O=c1[nH]cc(C(F)(F)F)cc1[N+](=O)[O-] | - | 0
CC(=O)c1ccc(S(=O)(=O)N2CCCC(C)(C(=O)NCc3ccc(F)cc3)C2)cc1 (stereo unspecified) | 0 | 0
COc1ccc(Br)cc1C1C(C(=O)Nc2ccc(Cl)cc2)=C(C)Nc2ncnn21 (stereo unspecified) | 60 | 0
CC1CCCN(CC(O)COC23CC4CC(CC(C4)C2)C3)C1 (stereo unspecified) | 0 | 0
Cc1sc2ccn(C)c(=O)c2c1C(=O)N1CCCCCC1 | 0 | 0
COc1cc(CN2CCc3nc(Nc4ccc(F)cc4)ncc3C2)ccc1OC(C)C | 95 | 0
CC(C)Cn1cc2c3c(cccc31)CN(C(=O)c1cnccn1)CC2 | 0 | 0
Cc1ccccc1NC(=O)Cc1nc(-c2ccccn2)n[nH]1 | 100 | 0
COc1cc(/C=C2/N=C(c3ccc(Br)o3)OC2=O)cc(OC)c1OC | 0 | 0
COc1cc([N+](=O)[O-])cc2c1NC(c1cccc(Cl)c1Cl)C1CC=CC21 (stereo unspecified) | 0 | 0
O=C(Cc1nc(-c2ccccc2)n[nH]1)Nc1ccc(F)c(F)c1 | 0 | 0
CCCCCOc1ccccc1/C=c1\sc2nc(=O)c(C)nn2c1=O | 0 | 0
CC(NC(=O)c1cn2c(n1)COCC2)c1ccc(F)cc1 (stereo unspecified) | 0 | 0
Cn1cccc1-c1cc2n(n1)CCCN2C(=O)CCC(=O)N1CCc2ccccc2C1 | 54 | 0
CCn1c(C2CCN(S(=O)(=O)c3cc(F)cc(F)c3)C2)nc2ccncc21 (stereo unspecified) | 0 | 0
Cc1cccc(NC(=O)c2cccc(Cl)c2)c1C | 0 | 0
CC1CCCN(CC2CCN(S(=O)(=O)Cc3cccc(Cl)c3)CC2)C1 (stereo unspecified) | 0 | 0
N#CC1=C(N)Oc2n[nH]c(-c3ccccn3)c2C1c1cccnc1 (stereo unspecified) | 0 | 0
COc1cc2c(cc1NCc1ccccn1)oc1ccccc12 | 0 | 0
CCOc1ccc(-c2n[nH]c(C)c2-c2ccc(F)cc2)c(O)c1 | 0 | 0
O=C(c1cc(-c2ccco2)[nH]n1)N1CCC(COCc2ccccc2)CC1 | 59 | 0
O=c1c2ccccc2c(-c2ccccc2)nn1-c1cc(N2CCCC2)ccc1[N+](=O)[O-] | 0 | 0
SMILES | mHTT-CaM PPI inh | Pf apPOL block
O=C(NCCN1CCCCCC1)C1CCN(c2nc3cccnc3s2)CC1 | 0 | 0
CCn1cc(C(=O)O)c(=O)c2cc(F)c(N3CCN(C(=O)Cc4ccc(F)cc4)CC3)cc21 | 0 | 0
CCOc1ccccc1C(=O)N1CC(CN(C)C)C2(CCOCC2)C1 (stereo unspecified) | 0 | 0
Brc1ccc(C=Nc2cccc3ccccc23)s1 | 0 | -
CC1CN(C(=O)Nc2ccccc2Cl)c2ccccc2O1 (stereo unspecified) | 0 | 0
CN1C(=O)C2CCCCN2c2ccc(C(=O)N3CCc4ccccc4C3)cc21 (stereo unspecified) | 0 | 0
CC(C)(C)c1cc(Cl)c(O)c(N=Cc2cc3c(cc2[N+](=O)[O-])OCO3)c1 | 85 | 0
CCCCCCN1C[C@@H](n2cc(C3CC3)nn2)[C@H](O)C[C@@H]1c1ccc(C)cc1 | 0 | 0
Clc1cc2c(c3ncccc13)OCN(CCCN1CCOCC1)C2 | 100.0 | 0
COc1ccccc1NC1OC(=O)c2ccccc21 (stereo unspecified) | 0 | 0
Cc1nccn1S(=O)(=O)c1c(C(C)C)cc(C(C)C)cc1C(C)C | 0 | 0
Cc1ccccc1C(=O)N1CCN(c2ccc3c(c2)OCO3)C(=O)C1C (stereo unspecified) | 0 | 0
COCOCCn1cc(CN2CCS(=O)(=O)N(Cc3ccc(-c4ccc(Cl)cc4)cc3)C(C)C2=O)nn1 (stereo unspecified) | 0 | 0
Cc1ccc(O)c(NC(=O)CSc2n[nH]c(C)c2[N+](=O)[O-])c1 | 0 | 0
CCNCCNC(=O)c1c(O)c2cc(F)cc3c2n(c1=O)C(C)CC3 (stereo unspecified) | 98.0 | 0
Cc1ccc(-c2nc(-c3ccc([N+](=O)[O-])cc3)no2)c(Cl)c1 | 0 | 0
CC(C)Sc1cccc(C(=O)Nc2nnc(-c3ccnn3C(C)C)o2)c1 | 68 | 0
O=C(c1ccccc1)N1CCC(CCNS(=O)(=O)c2cc(F)ccc2F)CC1 | 0 | 0
CC1=Nc2ccccc2C1=Cc1c(O)n(-c2ccc(Cl)cc2)c(=O)[nH]c1=O | 0 | 0
CC(C)C(=O)NC(c1ccco1)c1ccc2cccnc2c1O (stereo unspecified) | 100 | 0
Cc1ccc(NC(=O)C2CC3CCC2C3)cc1Cl (stereo unspecified) | 0 | 0
O=C(Cn1cnc([N+](=O)[O-])c1)Nc1cc(Oc2cccnc2)cc([N+](=O)[O-])c1 | 0 | 0
CCCCC[C@@H](C)N1C[C@H](COCc2ccccc2)Oc2cc(N3CC[C@H](O)C3)ccc2S1(=O)=O | 78 | 0
Cc1ccc(C(=O)N2CCC(n3nc(-c4ccsc4)ccc3=O)CC2)cc1 | 100 | 0
C[N+]1(CC(O)COc2ccc(C34CC5CC(CC(C5)C3)C4)cc2)CCCCCC1 (stereo unspecified) | 90.8 | 0
SMILES | mHTT-CaM PPI inh | Pf apPOL block
CCCCn1c(SCc2nc3ccccc3[nH]2)nc2ccsc2c1=O | 0 | 0
CCCCOc1ccc(-c2nc(C=Nc3cccnc3)c(O)o2)cc1 | 0 | 0
CCCCCOc1ccc(NC(=O)CSc2cccc3cccnc23)cc1 | 83.0 | 0
O=C(c1ccc(Sc2cccc(Cl)c2)c([N+](=O)[O-])c1)N1CCN(c2ccccn2)CC1 | 0 | 0
COC(=O)c1ccc(C(=O)OC)c(NC(=O)CSc2ncnc3sc(C)c(C)c23)c1 | 0 | 0
Fc1ccccc1CN1CCc2nc(N3CCN(c4ncccn4)CC3)ncc2C1 | 100 | 0
COC(=O)c1ccc(N2C(c3cccc(OC)c3)=Cc3ccc(F)cc3C2c2c(C)[nH]c3ccccc23)cc1 (stereo unspecified) | 0 | 0
CC1=NS(=O)(=O)N(C)C=C1C(=O)OCc1ccc(Cl)cc1 | 0 | 0
Cc1ccc([N+](=O)[O-])cc1N=Cc1cccc([N+](=O)[O-])c1 | 0 | 0
O[C@@H]1CN(CC2CCCCC2)[C@@H](c2ccccc2)C[C@H]1n1cc(C2CC2)nn1 | 0 | 0
C=CCn1c(-c2ccccc2)csc1=Nc1c(C)n(C)n(-c2ccccc2)c1=O | 0 | 0
OCCNCCOc1ccc(Cl)cc1 | 0 | 76.9
COc1cccc(-c2nc(C3CCN(C(=O)C4COc5ccccc5O4)CC3)no2)c1 (stereo unspecified) | 87 | 0
Cc1ccc(NC(=O)c2cn(C)c(=O)c3ccccc23)c(Br)c1 | 0 | 0
CCN1c2cc(C)ccc2-n2cccc2C12CCN(C(=O)NCc1ccc(F)cc1)CC2 | 93.1 | 0
CSc1nnc2c(n1)OC(c1cccs1)Nc1ccccc1-2 (stereo unspecified) | 0 | 0
CCCN1C/C(=C\c2ccc3c(c2)OCO3)C(=O)/C(=C/c2ccc3c(c2)OCO3)C1 | 63.0 | 0
CSc1nnc2c(n1)OC(c1ccc(Cl)cc1)N(C(C)=O)c1ccccc1-2 (stereo unspecified) | 54 | 0
CCC/C=C/c1ccc(CN2C(C)C(=O)N(Cc3cn(CCOCOC)nn3)CCS2(=O)=O)cc1 (stereo unspecified) | 0 | 0
CS(=O)(=O)c1ccc(Sc2cccc3cccnc23)c([N+](=O)[O-])c1 | 0 | 0
O=C1N(CC[C@@H](O)c2ccccc2)CCC12CCC(c1ccccc1)CC2 (stereo partly specified) | 0 | 0
COc1ccc(C2/C=C\CN(Cc3ccco3)CC(=O)N2Cc2ccc(F)cc2)cc1 (stereo unspecified) | 61 | 0
O=[N+]([O-])c1cc(C=Nc2c(-c3ccco3)nc3ccccn23)c(Cl)cc1Cl | 0 | 0
